Cruzain Triton = inhibitors of Trypanosoma cruzi cruzain with detergent; P25779; purified cruzain, Z-FR-AMC fluorescence, 0.01% Triton; Potency, µM, inactives show max response, negative = inhibition, actives largely listed as inhibitors; 0.43% of 200,000 active;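 also: plate controls were neutral wells for no effect and buffer without enzyme for full effect; nearly all actives have a fitted effect of over 40% in size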
Target sequence (P25779 123-467 limits assumed): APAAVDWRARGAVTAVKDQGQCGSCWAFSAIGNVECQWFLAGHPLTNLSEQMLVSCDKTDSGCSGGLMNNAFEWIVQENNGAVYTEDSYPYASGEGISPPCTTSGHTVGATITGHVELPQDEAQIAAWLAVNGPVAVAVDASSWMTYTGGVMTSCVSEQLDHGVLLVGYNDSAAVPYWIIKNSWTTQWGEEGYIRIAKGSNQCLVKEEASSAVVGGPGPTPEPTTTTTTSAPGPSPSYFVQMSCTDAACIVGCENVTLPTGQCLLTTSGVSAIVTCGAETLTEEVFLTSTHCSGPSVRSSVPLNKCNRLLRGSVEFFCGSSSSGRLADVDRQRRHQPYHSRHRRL
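Cysteine protease activity tested under reducing, mildly acidic conditions (100 mM sodium acetate pH 5.5, 5 mM DTT) plus 0.01% Triton X-100. Cruzain 1.5 nM; substrate Z-FR-AMC 2 uM; 15 min compound preincubation at room temperature.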
Cruzain noTriton = blocks cruzain activity in detergent-free assay. Potency, µM, inactives show max response, negative = inhibition, most hits filed as inhibitors. P25779. AID 1476. purified cruzain, Z-FR-AMC fluorescence, no detergent. 2.3% of 200,000 active;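 also: plate controls were enzyme without inhibitor for no effect and buffer without enzyme for full effect; nearly all actives have a fitted effect of over 40% in size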
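Detergent-free condition (0.00005% Triton X-100) in acetate buffer pH 5.5 with DTT. 1.5 nM enzyme and compound were pre-mixed 15 min, then 2 uM Z-FR-AMC substrate added; reaction progress from fluorescence change between first and third reads (60 s).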
* hit, by the source's call. This is a sample that favours compounds with a hit; in the whole collection about 2.5% have one here. Calls follow the shape of the dose curve; as a rule, active = well fitted curve in the direction sought with a large enough effect; inconclusive = small, poorly fitted or top-dose-only effect, or another doubt; inactive = no such curve, though single readings can be large; an effect the other way counts as inactive or inconclusive. Potency is read from the fitted curve at half-maximal effect.

Screening O=C(c1cccs1)[C@@H]1[C@@H]2C(=O)N(Cc3ccc4c(c3)OCO4)C(=O)[C@@H]2C2c3ccccc3C=CN21 (some centres not stated) returned Cruzain Triton -2% and Cruzain noTriton 25µM*.
Screening O=C(Nc1ccc([N+](=O)[O-])cc1)C1CC1(c1ccccc1)c1ccccc1 (configuration not stated) returned Cruzain Triton -9% and Cruzain noTriton 5%.
COc1ccc(CC(=O)Nc2ccc(-c3noc(-c4ccc(Cl)cc4)n3)cc2)cc1 was read as Cruzain Triton -8% and Cruzain noTriton 4µM*.
Screening O=C1OCCN1C(=O)[C@H]1[C@H](c2ccccc2)C(c2ccc(F)cc2)=NN1c1ccc(Br)cc1 returned Cruzain Triton -6% and Cruzain noTriton 20µM*.
Screening CCn1c(=N)c(C(=O)OC)cc2c(=O)n3ccccc3nc21 returned Cruzain Triton 0.2µM* and Cruzain noTriton -79%.
For COc1ccc(-c2cnnc(N/N=C/C(C)=C/c3ccccc3)n2)cc1 the results were Cruzain Triton -4% and Cruzain noTriton 10µM*.
`O=C(/C=C/c1ccco1)NC(=S)Nc1cc(-c2nc3ccccc3s2)ccc1Cl` gave Cruzain Triton -7% and Cruzain noTriton 6.3µM*.
CCc1ccc(-n2c(=O)c3sc4ccccc4c3n(CC(=O)N3CCCC3)c2=O)cc1 was read as Cruzain Triton -2% and Cruzain noTriton 4%.
For O=C(O)/C=C\C(=O)Nc1ncn[nH]1 the results were Cruzain Triton 5% and Cruzain noTriton 13%.
For CCCS(=O)(=O)c1ncc(Cl)c(C(=O)Nc2c(C(=O)c3ccccc3)oc3ccccc23)n1 the results were Cruzain Triton -1% and Cruzain noTriton -7%.
`Fc1ccc(COc2ccc(Cl)cc2/C=N/Nc2nc(N3CCCC3)nc(N3CCCC3)n2)cc1` gave Cruzain Triton -2% and Cruzain noTriton 5µM*.
For Cc1nn(-c2ccccc2)c(N2CCCC2)c1/C=N/NC(=O)c1cc(-c2cccnc2)nc2ccccc12 the results were Cruzain Triton -7% and Cruzain noTriton 24%.
`CCCOC(=O)[C@@H]1[C@@H](C(=O)O)[C@H]2CC[C@@H]1O2` gave Cruzain Triton 0% and Cruzain noTriton 6%.
N#Cc1cccc(NC(=O)c2ccc3c(c2)N(Cc2cccc(Cl)c2)C(=O)c2ccccc2S3(=O)=O)c1 was read as Cruzain Triton -3% and Cruzain noTriton 6.3µM*.
For COc1ccc(C2/C=C\CN(CC(C)C)CC(=O)N2Cc2cccc(F)c2)cc1 (configuration not stated) the results were Cruzain Triton 2% and Cruzain noTriton -3%.
For COc1ccc(NC(=S)c2ccc(N(C)C)cc2)cc1 the results were Cruzain Triton -4% and Cruzain noTriton 8%.
For CCOC(=O)c1ccccc1NC(=O)c1cc2c(s1)-c1ccccc1SC2 the results were Cruzain Triton -6% and Cruzain noTriton 7.9µM*.
For Cc1cccc(N(C)S(=O)(=O)c2nnc(NC(=O)C(C)Oc3ccccc3)s2)c1 (configuration not stated) the results were Cruzain Triton -11% and Cruzain noTriton 14%.
`CCCNC(=O)CSc1nc2ccccc2nc1Cc1ccc(Cl)cc1` gave Cruzain Triton 5% and Cruzain noTriton -10%.
Screening COc1ccc(OC)c(NC(=O)c2ccc3c(c2)c(C)c(C)n3Cc2ccc(F)cc2)c1 returned Cruzain Triton 1% and Cruzain noTriton 5µM*.
`O=c1c(CCc2ccccc2)nc2cncnc2n1Cc1ccccc1Cl` gave Cruzain Triton -5% and Cruzain noTriton 3.2µM*.
Screening COc1ccccc1OCCn1c(NC(=O)c2ccccc2)nc2ccccc21 returned Cruzain Triton 1% and Cruzain noTriton 1%.
For COc1ccc(N2CCN(C(=O)c3ccc4c(c3)N(Cc3ccc(F)cc3)C(=O)c3ccccc3S4=O)CC2)cc1 (configuration not stated) the results were Cruzain Triton 0% and Cruzain noTriton 12%.
`c1ccc(-c2cc(-c3nnc4n3N=C(c3ccc5ccccc5c3)CS4)[nH]n2)cc1` gave Cruzain Triton -3% and Cruzain noTriton 25µM*.
Screening O=C(Nc1nc(-c2cccs2)cs1)c1ccc(S(=O)(=O)N2CCCC2)cc1 returned Cruzain Triton 2% and Cruzain noTriton -17%.
`Cc1oc2ccc(O)c(CN(C)Cc3ccccc3)c2c1C(=O)Nc1cccc(Cl)c1C` gave Cruzain Triton -12% and Cruzain noTriton inconclusive.
For O=C(NCc1ccco1)c1cc(-c2cccs2)nc2ccccc12 the results were Cruzain Triton -15% and Cruzain noTriton -13%.
`CNC(=O)c1[nH]cnc1C(=O)Nc1ccc(C)cc1` gave Cruzain Triton -2% and Cruzain noTriton -12%.
CC(=O)Nc1nnc(SCc2ccccc2F)s1 was read as Cruzain Triton 2% and Cruzain noTriton 6%.
For Cc1ccc(N2CC(NC(=O)Cc3cccs3)CC2=O)cc1C (configuration not stated) the results were Cruzain Triton 2% and Cruzain noTriton -2%.
Cc1ccccc1C(=O)Nc1c(C)nc2ccccn2c1=O was read as Cruzain Triton -6% and Cruzain noTriton -9%.
Screening O=[N+]([O-])c1cccc(/C=C/c2nc(C=Nc3ccccc3)c(O)o2)c1 returned Cruzain Triton 0% and Cruzain noTriton 13µM*.
`COc1ccc(OC)c(CCNC(=O)c2cc3c(=O)oc4ccc(C)cc4c3s2)c1` gave Cruzain Triton 0% and Cruzain noTriton 3%.
CCc1ccccc1NC(=O)c1cc(-c2ccc(OC)cc2)on1 was read as Cruzain Triton 0% and Cruzain noTriton -4%.
O=S(=O)(NCc1ccccc1)c1ccc(S(=O)(=O)N2CCCCC2)cc1 was read as Cruzain Triton 3% and Cruzain noTriton inconclusive.
Screening CCn1cnc2scc(-c3ccccc3)c2c1=O returned Cruzain Triton 4% and Cruzain noTriton -11%.
For CCCN(CC1CC1)C(=O)CSc1nnc(-c2cc(-c3cccs3)nc3ccccc23)o1 the results were Cruzain Triton -4% and Cruzain noTriton 16µM*.
Screening CC(=O)Nc1nnc(-c2ccc3c(c2)CCCC3)o1 returned Cruzain Triton -2% and Cruzain noTriton -10%.
`CCOc1cc(/C=C/c2cc(C(=O)O)c3ccccc3n2)ccc1O` gave Cruzain Triton -10% and Cruzain noTriton -10%.
`COc1ccc(Nc2oc(COc3ccc(OC)cc3)nc2C#N)cc1` gave Cruzain Triton -12% and Cruzain noTriton 0%.
`Cc1cccc(OCC(=O)NCc2ccncc2)c1C` gave Cruzain Triton -3% and Cruzain noTriton -1%.
Screening COc1ccccc1C(=O)Nc1ccc2oc(-c3cccc4c(Br)cccc34)nc2c1 returned Cruzain Triton -4% and Cruzain noTriton 1.3µM*.
